Each structure is given as a SMILES string. Active and inactive are the calls of the source. The call rests on the fitted dose curve; in most records, active means well fitted curve in the direction sought with a large enough effect; inactive means no such curve, though single readings can be large or run the other way.

Chain of Alpha-galactosidase (Coffea arabica) (Q42656 whole entry, looked up): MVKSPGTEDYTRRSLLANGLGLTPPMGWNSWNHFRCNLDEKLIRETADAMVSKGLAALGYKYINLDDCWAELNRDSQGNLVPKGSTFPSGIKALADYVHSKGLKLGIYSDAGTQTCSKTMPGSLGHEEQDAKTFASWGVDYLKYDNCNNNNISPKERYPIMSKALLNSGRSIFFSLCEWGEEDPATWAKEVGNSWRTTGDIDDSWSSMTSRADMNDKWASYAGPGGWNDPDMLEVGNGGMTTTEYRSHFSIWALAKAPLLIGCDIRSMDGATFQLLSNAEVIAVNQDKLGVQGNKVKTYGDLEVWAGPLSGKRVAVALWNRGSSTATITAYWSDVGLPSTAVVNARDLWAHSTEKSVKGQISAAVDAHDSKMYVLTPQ

This assay has as its target Alpha-galactosidase (Coffea arabica) (UniProt Q42656). Nature of the assay: Counterscreen for Glucocerebrosidase Inhibitors: qHTS Assay for Coffee Bean alpha-Galactosidase at pH 5.9 (AID 998). To be noted: coffee bean alpha-galactosidase enzyme assay; series mostly up to 76.9 µM. An excerpt:
NIH Chemical Genomics Center [NCGC]
NIH Molecular Libraries Screening Centers Network [MLSCN]
PI Name: Zheng, Wei [NIH]
Alpha-galactosidase is a homodimeric glycoprotein that hydrolyzes the terminal alpha-galactosyl moieties from glycolipids and glycoproteins. Deficiency of this enzyme results in Fabry Disease with progressive accumulation of globotriaosylceramide and other glycosphingolipids in vascular endothelial cells that causes renal failure, myocardial infarction and stroke, and premature death in patients. It has reported that the improper folding and trafficking of alpha-galactosidase resulted from the genetic mutations may account for a significant numbers of Fabry patients. […] We optimized this coffee bean alpha-galactosidase assay in 1536-well plate format as a counter-screen assay for identifying the selective small molecule inhibitors of other lysosomal enzymes.
NCGC Assay Protocol Summary:
This is a fluorogenic enzyme assay with 4-Methylumbelliferyl alpha-D-galactopyranoside as the substrate and green coffee bean […] (from Sigma-Aldrich) as the enzyme preparation. Upon the hydrolysis of this fluorogenic substrate, the resulting product, […]. 4-Methyllumbelliferone, can be excited at 365 nm and emits at 440 nm which can be detected by a standard fluorescence plate reader. Data were normalized to the controls for basal activity (without enzyme) and 100% activity (with enzyme). In the AC50 values were determined from concentration-response data modeled with the standard Hill equation.
Assay buffer: 50 mM citric acid, 0.005% Tween-20, pH 5.9. (pH 5.9 is an optimal condition for this enzyme assay.)
1536-well assay protocol for the coffee bean alpha-galactosidase:
(1) Add 2 ul/well of enzyme (2 nM final)
(2) Add 23 nL compounds in DMSO solution. The final titration was 0.7 nM to 77 uM.
(3) Add 1 ul of substrate (80 uM final)
(4) Incubate at room temperature for 20 min.
(5) Add 2 ul stop solution (1M NaOH and 1M Glycine mixture, pH 10)
(6) Detect the assay plate in a ViewLux plate reader (PerkinElmer) with Ex=365 nm and Em=440nm.
Keywords: Alpha-galactosidase, Fabry Disease, pharmacological chaperone, chaperone therapy, high throughput screening, alpha-galactosidase inhibitor, MLSMR, MLSCN, NIH Roadmap, qHTS and NCGC
(A counterscreen serves to expose hits that act by an unwanted route or on another target.)
With `Fc1cccc(/C=N\N=C/c2cccc(F)c2)c1`, the call was inactive.
Regarding `CN[C@@H](CC(C)C)C(=O)N[C@@H]1C(=O)N[C@H](CC(N)=O)C(=O)N[C@H]2C(=O)N[C@H]3C(=O)N[C@H](C(=O)N[C@H](C(=O)O)c4cc(O)cc(O)c4-c4cc3ccc4O)[C@H](O)c3ccc(c(Cl)c3)Oc3cc2cc(c3O[C@@H]2O[C@@H](CO)[C@@H](O)[C@@H](O)[C@H]2O[C@H]2C[C@](C)(N)[C@H](O)[C@H](C)O2)Oc2ccc(cc2Cl)[C@@H]1O`, the compound was classed as inactive.
Next, `Cc1nnc(SCC2=C(C(=O)O)N3C(=O)[C@@H](NC(=O)Cn4cnnn4)[C@@H]3SC2)s1`: “inactive”.
For the compound `CC(=O)[C@@]1(O)Cc2c(O)c3c(c(O)c2[C@H](O[C@H]2C[C@H](N)[C@H](O)[C@H](C)O2)C1)C(=O)c1ccccc1C3=O`, the outcome was inactive.
Next, `N=C1Sc2ccccc2C2=NCCCN12`: “inactive”.
To `CC(=O)N[C@@H](C(=O)O)C(C)(C)SN=O` belongs “inactive”; to `C[C@@H]1COc2c(N3CCN(C)CC3)c(F)cc3c(=O)c(C(=O)O)cn1c23`, “inactive”.
Turning to `NC[C@@H]1O[C@@H](O[C@H]2[C@@H](O)[C@H](O[C@@H]3[C@H](O)[C@H](N)C[C@H](N)[C@H]3O[C@@H]3O[C@@H](CO)[C@H](O)[C@H](O)[C@@H]3N)O[C@H]2CO)[C@H](N)[C@H](O)[C@@H]1O`, the result was inactive.
As to `C[C@]1(C(=O)O)[C@@H]2CC[C@@H](O2)[C@@]1(C)C(=O)O`, the call was inactive.
For `CNC(=O)[C@@H]1O[C@@H](n2cnc3c(NCc4cccc(I)c4)ncnc32)[C@H](O)[C@@H]1O`, the result was inactive.
Next, `COc1ccccc1CNCCCCCCNCCCCCCCCNCCCCCCNCc1ccccc1OC`: “inactive”; `C[C@@](N)(Cc1ccc(O)cc1)C(=O)O`: “inactive”; `C[C@H](Oc1ccc(Oc2cnc3ccc(Cl)cc3n2)cc1)C(=O)O`: “inactive”.
Next, `O[C@@H]1CCCC[C@H]1N1CCC(c2ccccc2)CC1`: “inactive”; `CCSC(N)=Nc1ccc(C(F)(F)F)cc1`: “inactive”; `CCn1c(=O)c2[nH]c(-c3ccccc3)nc2n(CC)c1=O`: “inactive”.
To `O=S(=O)(O)C1CCNCC1` belongs “inactive”.
As for `N[C@H](CCC(=O)NCS(=O)(=O)O)C(=O)O`, the compound was called inactive.
To `C1CCC(N=C(NC23CC4CC(CC(C4)C2)C3)N2CCOCC2)CC1` belongs “inactive”; to `C/C=C1\C(=O)C[C@@H]2[C@@H]3CCC4=CC(=O)CC[C@@]4(C)[C@H]3CC[C@@]12C`, “inactive”.
To `CC(=O)[C@@]1(O)CC[C@@H]2[C@@H]3CCC4=CC(=O)CC[C@@]4(C)[C@H]3CC[C@]21C` belongs “inactive”.
Turning to `CCCCCN(CCCCC)C(=O)[C@H](CCC(=O)O)NC(=O)c1ccc(Cl)c(Cl)c1`, the compound was classed as inactive.
To `N[C@]1(C(=O)O)CCc2cc(C(=O)O)ccc21` belongs “inactive”; to `CCCCCCCCCCCCCCCCCC(=O)NC[C@@H](COP(=O)([O-])OCC[N+](C)(C)C)OCC`, “inactive”; to `CC(C)(C(=O)O)c1ccc([C@@H](O)CCCN2CCC(C(O)(c3ccccc3)c3ccccc3)CC2)cc1`, “inactive”.
As to `CC(C)NC[C@@H](O)COc1ccc(CCOCC2CC2)cc1`, the result was inactive.
Regarding `CC(N)=NCc1cccc(CN)c1`, the call was inactive.
With `C[C@]12CC3CC(N)(C1)C[C@@](C)(C3)C2`, the result was inactive.
To `Nc1ncnc2c1ncn2[C@@H]1O[C@@H](COP(=O)(O)OP(=O)(O)OP(=O)(O)OP(=O)(O)OC[C@@H]2O[C@@H](n3cnc4c(N)ncnc43)[C@@H](O)[C@H]2O)[C@H](O)[C@@H]1O` belongs “inactive”; to `CCCCC[C@H](CC(=O)NO)C(=O)N[C@@H](C(=O)N1CCC[C@H]1CO)C(C)C`, “inactive”.
`O=S(=O)(NCCNC/C=C\c1ccc(Br)cc1)c1cccc2cnccc12`: the compound was classed as inactive.
With `C[C@@H]([C@H](O)c1ccc(O)cc1)N1CCC(Cc2ccccc2)CC1`, the call was inactive.
To `C[C@@]12C(=O)OC(=O)[C@@]1(C)[C@H]1CC[C@@H]2O1` belongs “inactive”.
Next, `CC[C@]1(O)C[C@H]2CN(CCc3c([nH]c4ccccc34)[C@](C(=O)OC)(c3cc4c(cc3OC)N(C=O)[C@H]3[C@@](O)(C(=O)OC)[C@H](OC(C)=O)[C@@]5(CC)C=CCN6CC[C@]43[C@H]65)C2)C1`: “inactive”; `CNCC[C@H](Oc1ccccc1C)c1ccccc1`: “inactive”; `O=C(O)C[C@@H]1CCCc2ccccc2[C@H]1O`: “inactive”.
Next, `Cc1cccc(/C=C\c2ccccc2)n1`: “inactive”; `C[C@]1(C2CCCC2)Cc2cc(OCC(=O)O)c(Cl)c(Cl)c2C1=O`: “inactive”.
On to `N#C[C@@H](Cc1ccc(O)c(O)c1)C(=O)N1CCc2ccccc21`, for which the compound was classed as inactive.
Next, `CN1CCN([C@@H]2Cc3ccccc3Sc3ccc(Cl)cc32)CC1`: “inactive”.

The values are drawn from PubChem BioAssay (NCATS).
